Test results taken from PubChem BioAssay AID463173 (ICCB-Longwood Screening Facility, Harvard Medical School, 2010).
The whole screen tested about 52,000 compounds, of which about 4,300 (8.3%) were called active. The list comes from a sample in which actives are over-represented; it also holds similar structures and randomly drawn compounds. Values without a mark were called inactive. No stated cut-off is given here; in the data, active means survival mostly below about 52% (no sharp cut-off); inactive means mostly above about 56%.

What follows are compounds tested on DeltatarO mutant (assay: growth inhibition of S. aureus wild type versus tarO mutant, primary screen, teichoic acid synthesis inhibitors, RN4220, OD600 (AID 463173)). Settings: OD600, 18 h, hits give low values, screened at 18.75 µg/mL (by protocol).

| SMILES | survival |
| --- | --- |
| CN1CCN(c2ncc3c(n2)CCN(Cc2ccccc2Cl)C3)CC1 | 79% |
| CCCCN(C)C(=O)CN1C(=O)c2cccnc2Oc2ccc(Cl)cc21 | 89% |
| CC(C)Cn1c(=O)c2ccccc2n2c(CCC(=O)N3CCN(c4ccccc4F)CC3)nnc12 | 92% |
| O=S(=O)(c1ccc(Cl)cc1)c1nc(-c2cccs2)oc1N1CCCCC1 | 45% (active) |
| CC(C)(C)C1CCc2nc(NC(=O)Cc3ccccc3)sc2C1 (centres undefined) | 19% (active) |
| Cc1ccn2c(Nc3ccc4c(c3)OCCO4)c(-c3ccc(Cl)s3)nc2c1 | 102% |
| COc1ccccc1-c1cc(-c2ccc(O)cc2)nc(N)c1C#N | 12% (active) |
| Cc1ccc(CC(=O)NCc2nc(-c3ccccc3)no2)cc1 | 77% |
| COc1ccccc1C(=O)Nc1ccc(C(=O)OCc2cc(=O)n3nc(C4CC4)sc3n2)cc1 | 72% |
| CC(=O)Nc1ccc(-n2c(CCC(=O)O)ccc2-c2ccc(C)cc2)cc1 | 56% |
| Cc1cccc(N2CCN(C(=O)c3ccc4nc(N5CCC(C)CC5)sc4c3)CC2)c1C | 1% (active) |
| O=C(NN=C1CCCCC1)c1n[nH]c2c1CCC2 | 97% |
| CCn1c(=O)c2cc(C(=O)N(CC(C)C)CC(C)C)sc2c2ccccc21 | -4% (active) |
| Cc1cc(F)ccc1NC1(c2ccccc2)C(=O)c2ccccc2C1=O | 79% |
| COc1cccc(COC(=O)c2nn(-c3ccccc3)nc2N)c1 | 15% (active) |
| CCC(C(=O)Nc1cc(-c2cn3cccnc3n2)ccc1C)c1ccccc1 (centres undefined) | 91% |
| Cc1ccc(NC(=O)Cn2cc3c(n2)CCCC3)cc1Cl | 87% |
| COc1cccc(NC(=O)Cn2c(=O)n(Cc3ccccc3)c(=O)c3ccccc32)c1 | 125% |
| COc1ccc(Cn2ccc3nc(C)c(C(=O)Nc4ccc(OC(F)(F)F)cc4)cc3c2=O)cc1 | 92% |
| CC(C)(C)NC(=O)COc1ccc(CNc2ccc3c(c2)OCCO3)cc1 | 87% |

| SMILES | survival |
| --- | --- |
| COCCOC(=O)c1c(C)oc2c1cc(NS(=O)(=O)c1ccc(Cl)c(C)c1)c1ccccc12 | 44% (active) |
| Cc1c(-c2nsc(NC(=O)c3ccccc3)n2)nnn1-c1ccc(C(F)(F)F)c(Cl)c1 | 86% |
| CCOC(=O)c1ccccc1NC(=O)c1cc2c(s1)-c1c(C)cccc1OC2 | 137% |
| CCc1ccccc1NC(=O)CSc1nc2ccccc2nc1Cc1cccc(OC)c1 | 86% |
| COc1cc2c(C(=O)N3CCN(c4ccc(C)cc4)C(C)C3)cn(CC(C)C)c(=O)c2cc1OC (centres undefined) | 47% |
| Cc1cccc(OCC(=O)Nc2ccccc2C(=O)OCc2cc(=O)n3ccsc3n2)c1 | 77% |
| O=C(Nc1ccc2nc(SCC(=O)N3CCCC3)sc2c1)c1cccc(Cl)c1 | 52% |
| COc1ccc(CN2C(=O)N(c3ccc(F)cc3)C(=O)C2CC(=O)Nc2ccccc2)cc1 (centres undefined) | 77% |
| CCOc1ccc2nc(NCCNC(=O)NCc3ccccc3)c(C#N)cc2c1 | 98% |
| CCOc1ccccc1C1CC(=O)Nc2c1c(=O)n(C)c1ncnn21 (centres undefined) | 164% |
| O=C(CCC1N=C2c3ccccc3N=C(SCc3ccccc3F)N2C1=O)NCc1ccc(F)cc1 (centres undefined) | 69% |
| COC(=O)c1sc(N2C(=O)c3oc4ccccc4c(=O)c3C2c2ccc(O)cc2)nc1C (centres undefined) | 121% |
| CCc1ccc(C(=O)CC2(O)C(=O)N(C(C)C)c3ccccc32)cc1 (centres undefined) | 79% |
| COc1cccc(CNC(=O)C2CCCN(S(=O)(=O)c3ccc4c(ccn4C)c3)C2)c1OC (centres undefined) | 101% |
| Cc1ccccc1NC(=O)CCC(=O)N1CC(C)Sc2ccccc21 (centres undefined) | 64% |
| CC(=O)Nc1ccc(NC(=O)CSc2nc3ccccc3nc2N2CCC(C)CC2)cc1 | 75% |
| O=S(=O)(NCc1ccc(F)cc1)c1ccc2[nH]c3c(c2c1)CCCC3 | -1% (active) |
| Cc1ccc(C2c3c(-c4ccccc4O)n[nH]c3C(=O)N2CCc2ccccc2)cc1 (centres undefined) | 32% (active) |
| Cc1ccc(N(CC(=O)NC(C)c2ccccc2)S(=O)(=O)c2c(C)noc2C)cc1 (centres undefined) | 74% |
| O=C(CCSCc1ccccc1Cl)NCCc1ccccc1 | 71% |

| SMILES | survival |
| --- | --- |
| Cc1ccc(-c2csc(/C(C#N)=C/c3ccccc3Cl)n2)cc1 | 21% (active) |
| Cc1ccccc1C1=CCN(c2ncc(NC(=O)c3ccc(Cl)cc3)cc2C(=O)O)CC1 | 95% |
| COc1cc2c(cc1OC)C(COc1ccccc1OC)N(C(=O)c1ccc(S(=O)(=O)N3CCCC3)cc1)CC2 (centres undefined) | 32% (active) |
| O=C(Nc1nnc(S(=O)(=O)N2CCCCCC2)s1)c1ccccc1 | 38% (active) |
| COc1ccc(S(=O)(=O)Nc2cc3c(C(=O)OC(C)C)c(C)oc3c3ccccc23)cc1 | 38% (active) |
| CCOc1ccc(N2CC(NC(=O)c3ccc(S(=O)(=O)N4CCCCC4)cc3)CC2=O)cc1 (centres undefined) | 79% |
| CC(=O)N1CCc2cc(Br)cc(S(=O)(=O)CCC(=O)N3CCN(c4ccccc4Cl)CC3)c21 | 61% |
| Cc1ccc(-n2c(=O)c3oc4ccccc4c3n(CC(=O)Nc3ccccc3)c2=O)cc1C | 54% |
| Cc1nn(-c2ccc(N3CCCC3)nn2)c(C)c1CCC(=O)NCc1ccccc1F | 82% |
| CCOc1ccc(NC(=O)C(=O)NCCc2sc(-c3ccc(C)cc3)nc2C)cc1 | 79% |
| Cc1ccc(C)c(CN2C(=O)C(=O)c3ccccc32)c1 | 92% |
| O=C(COc1ccccc1Cl)NCC1(N2CCOCC2)CCCCC1 | 106% |
| Clc1ccc(CCNC(c2ccc(Cl)cc2)c2nnc(-c3ccccc3)o2)cc1 (centres undefined) | 98% |
| Cc1ccc(C)c(N2CCN(CCCNC(=O)c3cnn(-c4ccccc4)c3C3CCN(C(=O)OC(C)(C)C)CC3)CC2)c1 | 104% |
| COc1ccc(-c2nnc(SCC(=O)Nc3cccc(Cl)c3C)nc2-c2ccc(OC)cc2)cc1 | 89% |
| O=C(CCC1N=C2c3ccccc3N=C(SCc3ccccc3Cl)N2C1=O)N1CCN(c2ccccc2)CC1 (centres undefined) | 49% (active) |
| COc1cccc(CNC(=O)c2nn(-c3ccccc3Cl)nc2CO)c1 | 85% |
| CCCC(=O)NCCc1ccc(F)cc1 | 119% |
| OC1(C#CCN2CCCCCC2)CCCCC1 | 93% |
